# Only some compounds are listed: those with a hit (about 0.9% of all), similar ones and a draw of the others.
# PPARg SRC3 recr: PPARgamma agonists recruiting SRC-3 coactivator, primary screen, biochemical | Peroxisome proliferator-activated receptor gamma (Homo sapiens), P37231 | hit rate 0.26% among 200,000 | activation, % at 8 µM | AID 731, 2007 | biochemical PPARgamma/SRC-3 coactivator recruitment assay; in the data active means activation above about 23%;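 further: 0% = DMSO and 100% = reference agonist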
# PPARg SRC1 recr: PPARgamma agonists recruiting SRC-1 coactivator, primary screen, biochemical; Peroxisome proliferator-activated receptor gamma (Homo sapiens), P37231; PPARgamma-SRC-1 coactivator recruitment biochemical assay; activation, % at 8 µM; hit rate 0.41% among 200,000; AID 631, 2007; in the data active means activation above about 19%;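 further: 0% = DMSO and 100% = reference agonist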
# SRC3 TRFRET art: TR-FRET detection interference compounds, artefact control for PPARgamma SRC-3 recruitment agonists, biochemical, TR-FRET ratio; TR-FRET ratio at 8 µM; TR-FRET artefact counter-screen, PPARgamma/SRC-3 format; hits give high values; hit rate 0.39% among 99,000
# SRC1 TRFRET art: TR-FRET detection interference compounds, primary screen, artefact control for PPARgamma SRC-1 recruitment agonists, biochemical, TR-FRET emission ratio; TR-FRET ratio at 8 µM; TR-FRET detection artefact counter-screen; hits give high values; hit rate 0.34% among 99,000; AID 1051, 2008; in the data active means TR-FRET ratio above about 2300
# PPARg SRC2 recr: agonists of PPARg-SRC-2 recruitment, primary screen, biochemical, HTS; Peroxisome proliferator-activated receptor gamma (Homo sapiens), P37231; PPARgamma LBD-SRC-2 recruitment; activation, % at 8 µM; hit rate 0.34% among 200,000; AID 1032, 2008; in the data active means activation above about 22%;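 further: 0% = vehicle and 100% = reference agonist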
# SRC2 TRFRET art: TR-FRET signal artefacts, primary screen, artefact control for PPARgamma SRC-2 agonist project, biochemical | TR-FRET artefact counter-screen; hits give high values | TR-FRET ratio at 8 µM | hit rate 0.4% among 200,000
# PPARg SRC2 ag: agonists of PPARgamma SRC-2 coactivator recruitment, confirmation, biochemical, HTS | shares compounds with PPARg SRC3 recr | activation, % at 8 µM | hit rate 52% among 790 | biochemical SRC-2 recruitment by PPARgamma; in the data active means activation above about 22%;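 further: 0% = vehicle alone and 100% = reference agonist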
# PPARg SRC1 ag: PPARgamma agonists recruiting SRC-1 coactivator, confirmation, biochemical | PPARgamma–SRC-1 coactivator recruitment biochemical assay | hit rate 43% among 790 | activation, % at 8 µM | AID 1300, 2008 | shares compounds with PPARg SRC3 recr; in the data active means activation above about 20%;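 further: 0% = vehicle wells and 100% = reference agonist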
# PPARg SRC3 conf: PPARgamma-driven SRC-3 coactivator recruitment agonists, confirmation, biochemical | AID 1301, 2008 | biochemical PPARgamma-SRC-3 coactivator recruitment, agonist mode | shares compounds with PPARg SRC3 recr | hit rate 29% among 790 | activation, % at 8 µM; in the data active means activation above about 24%;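 further: 0% = vehicle wells and 100% = reference agonist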
# An asterisk follows results filed as active; . = no result shown. Unless noted, no stated cut-off is given here; in the data, active means TR-FRET ratio above about 2000; inactive means the rest.
SMILES,PPARg SRC3 recr,PPARg SRC1 recr,SRC3 TRFRET art,SRC1 TRFRET art,PPARg SRC2 recr,SRC2 TRFRET art,PPARg SRC2 ag,PPARg SRC1 ag,PPARg SRC3 conf
COc1ccccc1Nc1nc2ccccc2[nH]1,27*,11,.,.,8,1580,8,7,4
NS(=O)(=O)c1ccc(CCNC(=O)CSc2nnc3ccccn23)cc1,1,6,1344,1949,5,1808,.,.,.
CCn1c(=O)cc(SCC(=O)NCc2cccnc2)c2ccccc21,2,21*,.,.,18,1938,20,14,11
O=C(COc1ccc2ccccc2c1Br)NNC(=O)Nc1ccccc1,26*,21*,.,.,28*,2408*,21,13,14
CC(=O)Nc1cccc(NC(=O)C(=O)c2cn(CC(=O)N3CCCCC3)c3ccccc23)c1,-3,2,1596,1655,-4,1567,.,.,.
COc1ccc(OC)c2c1C(=O)c1ccccc1C2=O,-1,5,.,.,7,1531,.,.,.
Cc1nc(SCC(=O)NC(C)c2ccccc2)c2oc3ccccc3c2n1 (configuration not stated),4,6,.,.,6,1582,.,.,.
O=C(O)/C=C/C(=O)Nc1ccc(S(=O)(=O)N2CCCC2)cc1,2,-2,1644,1794,-4,1396,.,.,.
S=c1nc[nH]c2c1[nH]c1ccccc12,48*,29*,.,.,38*,2670*,15,5,11
CCc1ccc(OCCOCC(O)CN(CCO)CCO)cc1 (configuration not stated),0,6,1602,1734,7,1568,.,.,.
CCOC(=O)c1c(NC(=O)COc2ncnc3ccccc23)sc(C(C)=O)c1C,11,13,1991,2218,25*,1682,16,14,10
c1ccc2sc(N3CCOCC3)nc2c1,-1,6,.,.,9,1698,.,.,.
CCOC(=O)c1c(NC(=O)C2=C(C)NC(=S)NC2c2ccc(F)cc2)sc(C)c1C (configuration not stated),1,1,1671,1845,7,1612,.,.,.
CC(C)c1nc(NCCO)c2nnn(Cc3ccccc3)c2n1,2,2,1573,1610,0,1733,.,.,.
O=C(CSc1ncnc2c1oc1ccccc12)NCc1ccc(F)cc1,63*,58*,.,.,71*,3344*,48*,34*,29*
c1ccc(-c2nc(-c3cccs3)[nH]c2-c2ccccc2)cc1,24,25*,.,.,18,1842,23*,16,15
CC(C)N(C)C(=O)C(=O)c1cccn1-c1cccc(Cl)c1C#N,6,8,1624,2315*,7,1459,.,.,.
CCOC(=O)C1CCN(CCC(=O)Nc2ccc(C)c(C)c2)CC1,3,22*,1352,2091,-3,1537,.,.,.
Cc1ccc(S(=O)(=O)NC(=O)c2ccc(Br)o2)cc1,1,4,1650,1919,10,1593,.,.,.
CCn1c(=O)cc(SCC(=O)N2CCN(c3ccccn3)CC2)c2ccccc21,21,39*,2355*,3018*,35*,2505*,50*,34*,34*
CCCC(C)NC(=O)c1ccc(OCc2ccc(Cl)cc2)c(OC)c1 (configuration not stated),57*,62*,1723,2154,23*,1657,31*,56*,48*
[O-][N+]1=c2ccc(Nc3ccccc3)cc2=NC12CCCCC2,28*,24*,.,.,16,1710,22*,13,10
Cc1ccc(C(=O)C2=C(O)C(=O)N(CCCn3ccnc3)C2c2ccc(OC(C)C)cc2)o1 (configuration not stated),26*,14,.,.,28*,2124*,10,6,7
CC(NC(=S)Nc1ccc(F)cc1)C(c1cccs1)N1CCOCC1 (configuration not stated),3,4,1329,1665,2,1503,.,.,.
CC(c1ccc(F)cc1)n1c(Cn2ncc3ccccc3c2=O)n[nH]c1=S (configuration not stated),4,-3,1604,1719,1,1495,.,.,.
SMILES,PPARg SRC3 recr,PPARg SRC1 recr,SRC3 TRFRET art,SRC1 TRFRET art,PPARg SRC2 recr,SRC2 TRFRET art,PPARg SRC2 ag,PPARg SRC1 ag,PPARg SRC3 conf
CCNc1ccc(P(=O)(c2ccccc2)c2ccccc2)cc1,1,2,1604,1687,-3,1427,.,.,.
CC(C)(C)NC(=O)C(c1ccncc1)N(C(=O)c1csnn1)c1cccc2ccccc12 (configuration not stated),8,12,1699,1975,10,1903,.,.,.
COC(=O)c1cc2c(C)cc3ccc(C)cn3c-2c1C(=O)OC,47*,26*,.,.,41*,2394*,12,9,5
COc1cc(NC(=O)C(=O)NCCN2CCNCC2)c(OC)cc1Cl,1,-4,1730,1676,0,1548,.,.,.
Cc1cccc(OCCNc2cc(N3CCN(CCO)CC3)ccc2[N+](=O)[O-])c1,2,-3,1668,1896,3,1662,.,.,.
O=C1CCCN1CCCNC(=S)Nc1ccc(F)cc1,-2,-5,1493,1772,0,1370,.,.,.
CCN(CC)CCNC(=O)CSc1c2c(nc3cc(Cl)ccc13)CCCC2,25*,23*,2600*,3055*,47*,2230*,33*,22*,22
CNS(=O)(=O)c1c(C)cc(C)c(N(C)S(=O)(=O)c2ccccc2)c1C,4,1,1601,2144,5,1574,.,.,.
Cc1ccc(Oc2nc(-c3cccnc3)nc3ccccc23)c([N+](=O)[O-])n1,0,-3,1483,1499,-4,1558,.,.,.
COc1cc2c(cc1OC)C1=NC(=O)CN1C(SCc1ccccc1C)=N2,21,14,.,.,27*,1965,28*,18,19
C=CCOc1cccc(C2C(C(=O)c3ccc(C)o3)=C(O)C(=O)N2c2nccs2)c1 (configuration not stated),23,24*,.,.,32*,2025*,2,-1,3
O=C(COC(=O)CC12CC3CC(CC(C3)C1)C2)Nc1cccnc1Cl,0,5,1708,2039,0,1627,.,.,.

# High-throughput results deposited in PubChem by The Scripps Research Institute Molecular Screening Center.
